We go through 18 compounds from PubChem BioAssay.

Inconclusive results are not listed. Active and inactive are the calls of the source. Unless noted, no rule for the calls is given here.

Experiment [1] has as its target Pantothenate synthetase (Mycobacterium tuberculosis (strain ATCC 25618 / H37Rv)) (UniProt P9WIL5). As to the kind of experiment: Recombinant Mtb pantothenate synthetase (PanC) inhibitors, coupled enzyme, confirmatory (AID 375).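 Also: 0% = full reaction with vehicle and 100% = no enzyme background.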 The following applies: coupled enzyme assay; at 10 µM, stronger effect = higher value.
Experiment [2] in a line: SK-BR-3 cell growth inhibitors, pilot screen, 24 h, human (AID 572;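 active = viability at or below 10% of carrier control in both of two separate runs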;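 also: compound exposure lasted between 18 and 24 h rather than exactly 24 h; 100% = carrier-treated control wells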). The following applies: SK-BR-3 viability, CellTiter-Glo luminescence, at 10 µM, stronger effect = lower value. (ATP-based viability assays read luminescence as a measure of living cells.)
Experiment [3] is described as follows: HUVEC growth inhibition – cell-based, human, primary screen (AID 575;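 active = viability at or below 30% in both replicate assays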;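 also: 100% = median of untreated cell wells with 0.1% DMSO on each plate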). To be noted: HUVEC proliferation, CellTiter-Glo luminescence, 72 h; at 10 µM; stronger effect = lower value.
Experiment [4] can be described thus: growth inhibitors of H69AR lung tumor, primary screen, human, duplicate replicates (AID 580;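 active = viability at or under a set limit in both replicates, limit being median viability minus 3 SD, cut at about 48% in these data, passing the limit was not always enough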;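 also: 100% = mean luminescence of untreated wells and 0% = no signal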). To be noted: H69AR lung tumor cells viability, ATP luminescence, 72 h; at 10 µM; stronger effect = lower value.
A short description of experiment [5]: reversal of MRP1-mediated doxorubicin resistance, pilot screen, H69AR cells, doxorubicin co-treatment (AID 601;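 active = viability loss from added drug above about 55%, and viability with drug at most 40%, in both replicates, limit read from the data, passing the limit was not always enough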). To be noted: CellTiter-Glo, 72 h, at 10 µM; for differential viability (reversal): stronger effect = higher value.
Experiment [6] in a line: 384-well plate pilot, post-Golgi transport modulator project, inhibition of yeast transport mutant growth (AID 636; in the data active = inhibition above about 31%). The following applies: absorbance 615 nm, about 18 h, stronger effect = higher value.
Experiment [7] in a line: growth suppression of yeast trafficking mutant, preliminary HTS, modulators of trafficking downstream of Golgi apparatus project, 1536-format plate, OD 615 nm (AID 637; in the data active = inhibition above about 30%). The following applies: yeast transport mutant growth, absorbance 615 nm, 18 h; stronger effect = higher value.
Experiment [8] can be described thus: OD615 S. cerevisiae growth inhibition, permissive medium, pilot counter-assay, permissive growth control for S. cerevisiae lifespan shortening project (AID 705;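 active = growth inhibition above 25% in both replicates, a cutoff set 3 SD above the mean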). To be noted: OD615, 24 h, at 10 µM, stronger effect = higher value.
The nature of experiment [9]: Restrictive medium S. cerevisiae growth inhibition, OD615, pilot screen of yeast lifespan reduction project, restrictive growth control (AID 706;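 active = growth inhibition above a set limit, 3 SD over mean compound inhibition, in both replicates, cut at about 43% in these data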;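 also: modified DeaD lifespan yeast strain shifted to restrictive glucose medium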). To be noted: OD615, 48 h, at 10 µM, stronger effect = higher value.
The nature of experiment [10]: viability gain of MRP-1-high H69AR cells under doxorubicin, pilot screen, MRP-1 activator project, CellTiter-Glo, duplicate (AID 807;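 active = viability increase at or above a cutoff of the median across tested compounds plus 3 SD, cut at about 8.5% in these data, passing the limit was not always enough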;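 also: compound pretreatment 18-22 h then 72 h combined with doxorubicin; 0% = doxorubicin alone and 100% = vehicle without doxorubicin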). To be noted: H69AR viability with doxorubicin, CellTiter-Glo luminescence; at 10 µM; stronger effect = higher value.
A short description of experiment [11]: growth suppression of beta-catenin knockout HCT116, pilot screen, human colon tumor cells (AID 823;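 active = cell viability at or below a set limit in both duplicate runs, the limit being the all-compound median minus 4 SD, cut at about 23% in these data, passing the limit was not always enough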;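 also: 0% = wells killed by 20 µM Hyamine and 100% = untreated DMSO cell wells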). The following applies: CellTiter-Glo, 60 h, at 10 µM, stronger effect = lower value.
The nature of experiment [12]: growth suppression of PTEN-deleted HCT116, pilot screen, cell-based, HCT116 clonal line, CellTiter-Glo (AID 824;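 active = viability at or below 27.92% in each of two runs, the all-compound median minus 4 SD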;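 also: 0% = 20 µM Hyamine control and 100% = vehicle cell control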). The following applies: 60 h, at 10 µM, stronger effect = lower value.
The nature of experiment [13]: inhibitors of the yeast RAM network, pilot screen, dse1pr::URA3 reporter, 5-FOA selection (AID 869;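 active = inhibition over a set limit, the all-compound mean plus 3 SD, in both replicate runs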;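 also: 0% = DMSO wells with no growth and 100% = 10 µM 1-NA-PP1 with full growth; RAM network block rescues cells from 5-FOA so hits raise OD615 growth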). To be noted: S. cerevisiae dse1pr::URA3 5-FOA growth, OD615, 2 d, at 10 µM, stronger effect = higher value.
Where [14] appears, read: H69AR cells + 2 uM doxorubicin, measured here: viability with 2 uM doxorubicin, stronger effect = lower value.
[15] abbreviates: H69AR cells, compound alone cytotoxicity.

Chain of Pantothenate synthetase (Mycobacterium tuberculosis (strain ATCC 25618 / H37Rv)) (P9WIL5 whole entry, looked up): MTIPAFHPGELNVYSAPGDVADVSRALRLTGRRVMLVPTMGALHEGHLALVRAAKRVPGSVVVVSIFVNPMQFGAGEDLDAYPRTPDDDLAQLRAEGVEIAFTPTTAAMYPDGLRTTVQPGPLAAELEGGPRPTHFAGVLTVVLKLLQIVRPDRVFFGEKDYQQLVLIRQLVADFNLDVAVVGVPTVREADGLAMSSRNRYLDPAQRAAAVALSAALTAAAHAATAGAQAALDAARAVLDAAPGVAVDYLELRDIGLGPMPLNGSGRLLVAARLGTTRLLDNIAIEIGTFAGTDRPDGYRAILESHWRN

In the case of `CNCCc1c[nH]c2ccccc12`, the values for the inhibition in experiment [1], in experiment [6] and in [7] were 0% (inactive), -0.39% (inactive) and 12% (inactive), respectively. In addition, the viability was 127% (inactive) in experiment [2]; 85.9% (inactive) in experiment [3]; 84.5% (inactive) in [4]; 105% in [5] (setting [14]); 84.5% in [5] (setting [15]). For the same compound, in experiment [5] (H69AR cells + 2 uM doxorubicin), the differential viability (reversal) is -20.1% (inactive).

On to `O=C(C1CCCN(c2nnc(-n3cccc3)s2)C1)N1CCC2(CC1)OCCO2` (centres undefined), for which the inhibition was 0% (inactive) in experiment [1], -7.33% (inactive) in [6] and -5.09% (inactive) in [7]. Also, the viability in [2] was 83% (inactive); in [3], 109% (inactive); in [4], 94.3% (inactive); in experiment [5] (setting [14]) it was 81.6%; in experiment [5] (setting [15]), 94.3%. In addition, the differential viability (reversal) in experiment [5] (H69AR cells + 2 uM doxorubicin) was 12.8% (inactive).

Take `CC(C)[C@@]1(NC(=O)[C@@H]2C[C@@H]3c4cccc5[nH]cc(c45)C[C@H]3N(C)C2)O[C@@]2(O)[C@@H]3CCCN3C(=O)[C@H](Cc3ccccc3)N2C1=O`: the inhibition was 4% (inactive) in experiment [1], -1.56% (inactive) in experiment [6] and -1.67% (inactive) in [7]. For the same compound, the viability is 111% (inactive) in experiment [2]; 4.38% (active) in [3]; 73.8% (inactive) in experiment [4]; 77.3% in experiment [5] (setting [14]); 73.8% in experiment [5] (setting [15]). In addition, in [5] (H69AR cells + 2 uM doxorubicin), the differential viability (reversal) is -3.47% (inactive).

`O=C1CC[C@@]2(O)[C@H]3Cc4ccc(O)c5c4[C@@]2(CCN3CC2CC2)[C@H]1O5`: the inhibition is 4% (inactive) in [1], 0.26% (inactive) in experiment [6] and 2.17% (inactive) in [7]. Further, the viability in experiment [2] was 95% (inactive); in experiment [3], 90.6% (inactive); in experiment [4], 99.5% (inactive); in experiment [5] (setting [14]), 88.6%; in [5] (setting [15]), 99.5%. In addition, the differential viability (reversal) in experiment [5] (H69AR cells + 2 uM doxorubicin) was 11% (inactive).

For the compound `c1ccc2c(c1)[nH]c1cnccc12`, the inhibition in experiment [1] is 0% (inactive); in [6] it was -0.78% (inactive); in experiment [7], 0.5% (inactive). Besides, the viability was 100% (inactive) in experiment [2]; 70.2% (inactive) in experiment [3]; 83% (inactive) in experiment [4]; 80.7% in experiment [5] (setting [14]); 83% in [5] (setting [15]). Also, the differential viability (reversal) in [5] (H69AR cells + 2 uM doxorubicin) was 2.26% (inactive).

As to `OC(CNC1CCCCC1)c1ccccc1` (centres undefined), the values for the inhibition in [1], in experiment [6] and in [7] were 7% (inactive), -2.67% (inactive) and -2.55% (inactive), respectively. The viability in [2] was 104% (inactive); in experiment [3], 111% (inactive); in [4] it was 98% (inactive); in experiment [5] (setting [14]) it was 85.7%; in experiment [5] (setting [15]), 98%. In addition, in experiment [5] (H69AR cells + 2 uM doxorubicin), the differential viability (reversal) is 12.3% (inactive).

`CCOC(=O)c1c(N)n(Cc2ccco2)c2nc3ccccc3nc12`: the results for the growth inhibition in experiment [8] and in [9] were -1.25% (inactive) and 0.175% (inactive), respectively. Further, the viability increase in experiment [10] was -6.16% (inactive). The viability in [11] was 83.3% (inactive); in experiment [12] it was 74% (inactive). In addition, the inhibition in experiment [13] was 1.18% (inactive).

`CCOC(=O)C(C)Oc1cc(C)cc2oc(=O)c3c(c12)CCCC3` (centres undefined): the growth inhibition in [8] is -9.51% (inactive); in experiment [9], -2.87% (inactive). Also, the viability increase in experiment [10] is -4.65% (inactive). Further, the viability in [11] is 70.3% (inactive). Also, in experiment [13], the inhibition was 1.43% (inactive).

On to `CCCC(=O)OCC[N+](C)(C)C`, for which the inhibition in experiment [1] was 0% (inactive); in [6], 1.04% (inactive); in experiment [7] it was 40.7% (active). Moreover, the viability is 83% (inactive) in experiment [2]; 93.4% (inactive) in experiment [3]; 101% (inactive) in experiment [4]; 106% in experiment [5] (setting [14]); 101% in experiment [5] (setting [15]). In addition, the differential viability (reversal) in experiment [5] (H69AR cells + 2 uM doxorubicin) was -4.88% (inactive).

Turning to `CC1(C)CC(=O)C=C(NCCN2CCN(C(=O)Cc3ccc(Cl)cc3)CC2)C1`, the inhibition in [1] was 2% (inactive); in experiment [6], -0.79% (inactive); in [7] it was -2.06% (inactive). In addition, the viability in experiment [3] is 109% (inactive); in experiment [4] it was 92.4% (inactive); in [5] (setting [14]) it was 95.9%; in experiment [5] (setting [15]) it was 92.4%. The differential viability (reversal) in experiment [5] (H69AR cells + 2 uM doxorubicin) is -3.5% (inactive).

`CCOCC(=O)NC1CCSC1=O` (centres undefined): the inhibition in [1] was 0% (inactive); in [6] it was -9.45% (inactive); in experiment [7], 5.16% (inactive). For the same compound, the viability in experiment [2] was 74% (inactive); in experiment [3] it was 99.4% (inactive); in [4] it was 93.8% (inactive); in experiment [5] (setting [14]), 93.6%; in [5] (setting [15]), 93.8%. Further, in experiment [5] (H69AR cells + 2 uM doxorubicin), the differential viability (reversal) was 0.265% (inactive).

In the case of `CCC(C)NC(=O)c1c(N)n(CC2CCCO2)c2nc3ccccc3nc12` (centres undefined), the inhibition was 0% (inactive) in [1], -0.4% (inactive) in experiment [6] and 4.92% (inactive) in experiment [7]. Besides, the viability in experiment [2] is 93% (inactive); in experiment [3], 53.4% (inactive); in experiment [5] (setting [14]), 61.5%; in experiment [5] (setting [15]), 53.4%. In addition, the differential viability (reversal) in [5] (H69AR cells + 2 uM doxorubicin) was -8.02% (inactive).

In the case of `C#C[C@]1(O)CC[C@H]2[C@@H]3CCC4=CC(=O)CC[C@]4(C)[C@H]3CC[C@@]21C`, the inhibition in experiment [1] was 4% (inactive); in [6] it was -1.69% (inactive); in experiment [7], 11.2% (inactive). Also, the viability is 101% (inactive) in experiment [2]; 91.6% (inactive) in experiment [3]; 91.3% (inactive) in experiment [4]; 105% in experiment [5] (setting [14]); 91.3% in experiment [5] (setting [15]). Further, the differential viability (reversal) in [5] (H69AR cells + 2 uM doxorubicin) was -13.7% (inactive).

Turning to `CC[N+]1(C)CCCC(OC(=O)C(O)(c2ccccc2)c2ccccc2)C1` (centres undefined), the inhibition in experiment [1] was 0% (inactive); in [6] it was -5.71% (inactive); in experiment [7] it was -3.67% (inactive). Moreover, the viability in experiment [2] was 81% (inactive); in experiment [3], 76.8% (inactive); in experiment [4], 101% (inactive); in [5] (setting [14]), 89.6%; in experiment [5] (setting [15]) it was 101%. Moreover, the differential viability (reversal) in experiment [5] (H69AR cells + 2 uM doxorubicin) was 11.1% (inactive).

For the compound `O=C(Cn1cc(C(=O)c2ccccc2)c2ccccc21)NCc1ccco1`, the inhibition in experiment [1] was 2% (inactive); in experiment [6], 2.47% (inactive); in experiment [7], 6.51% (inactive). The viability is 47.3% (inactive) in experiment [3], 22.6% (active) in experiment [4], 69.8% in [5] (setting [14]) and 22.6% in experiment [5] (setting [15]). Moreover, the differential viability (reversal) in experiment [5] (H69AR cells + 2 uM doxorubicin) was -47.2% (inactive).

As for `CCOC(=O)C1=C(N)OC(C)=C(C(=O)OCCOC)C12C(=O)Nc1ccccc12` (centres undefined), the inhibition was 5% (inactive) in experiment [1], -4.52% (inactive) in [6] and 1.64% (inactive) in experiment [7]. Also, the viability in [2] is 85% (inactive); in experiment [3] it was 92% (inactive); in [4] it was 98.2% (inactive); in experiment [5] (setting [14]), 107%; in experiment [5] (setting [15]), 98.2%. Besides, the differential viability (reversal) in [5] (H69AR cells + 2 uM doxorubicin) was -9.01% (inactive).

On to `O=c1[nH]c(=O)n(Cc2ccc(F)cc2)c(O)c1C=NCCCN1CCOCC1`, for which the inhibition was 0% (inactive) in experiment [1], -1.6% (inactive) in experiment [6] and -2.22% (inactive) in [7]. Moreover, the viability in experiment [3] is 96% (inactive); in experiment [4], 95.5% (inactive); in experiment [5] (setting [14]), 91.9%; in experiment [5] (setting [15]) it was 95.5%. The differential viability (reversal) in experiment [5] (H69AR cells + 2 uM doxorubicin) is 3.54% (inactive).

As for `CCCCN1C(=O)NC(=O)C2(Cc3c(nc4c(C)cccn4c3=O)N3CCc4ccccc4C32)C1=O` (centres undefined), the inhibition in experiment [1] is 3% (inactive); in experiment [6], 3.56% (inactive); in [7], 10.5% (inactive). Further, the viability in experiment [2] was 111% (inactive); in experiment [5] (setting [14]), 75.6%; in [5] (setting [15]), 55.8%. Further, in [5] (H69AR cells + 2 uM doxorubicin), the differential viability (reversal) is -19.7% (inactive).

One may read the inhibition as the change of the read-out against control, counted positive when it falls. The viability is a read-out of living cells in per cent, often relative to untreated cells.
